Out of some 93,000 compounds screened, about 180 (0.19%) were called active.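 The calls were made as follows: active = activation above the screen mean plus 3 SD, with well images confirming the hit on visual review (cut at about 28% in these data, passing the limit was not always enough); inconclusive = activation above that limit but images do not confirm it; inactive = activation not above that limit.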 The list comes from a sample in which actives are over-represented; it also holds similar structures and randomly drawn compounds.
Experiment: potentiators of TNFa-induced VCAM1 expression, primary screen, imaging, HUVEC, TNFa stimulus, immunofluorescence (AID 808);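 also: signal is the number of cytoplasmic VCAM-1 stained grains per positive cell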
Conditions: HUVEC TNFa-stimulated VCAM-1 immunofluorescence, high-content imaging; at 2 µM; active compounds read high; scaled per plate to unstimulated/TNFa-only wells

SMILES	activation
CCOc1ccc(NC(=O)Nc2ccc(N(C)C(C)=O)cc2)cc1	16.6% (inactive)
CCC(=O)c1ccc(OCC(O)CN2CCN(c3cccc(C(F)(F)F)c3)CC2)cc1 (stereo not drawn)	4.1% (inactive)
Cc1cccc(C(=O)NCCCN2CCCC2=O)c1	26% (inactive)
C=CCn1c(Cn2nnc3ccccc32)nnc1SCC(=O)N/N=C/c1cc(Br)cc(OC)c1O	1.7% (inactive)
Cc1ccc(S(=O)(=O)N(CC(=O)NCCSC2CCCCC2)c2ccccc2F)cc1	8.5% (inactive)
Cc1ccc(CNC(=O)CCCNC(=O)c2ccc(Cl)cc2)n1C	7.4% (inactive)
COc1ccc(-c2c3c(=O)n(C)c(=O)n(C)c3cn2-c2cccc(OC)c2)cc1	-7.7% (inactive)
CSc1nnc2c(n1)OC(c1cn(C)c3ccccc13)N(C(C)=O)c1ccccc1-2 (stereo not drawn)	-5% (inactive)
COc1ccc(Cl)cc1C(=O)NCC#N	5.7% (inactive)
Cc1cccc(Cn2c(SCCO)nc3c2c(=O)n(C)c(=O)n3C)c1	-4.1% (inactive)
CCOc1ccccc1Nc1nnc(SCc2ccc(C(=O)OC)o2)s1	-4.9% (inactive)
CCCOc1cc(C)c(S(=O)(=O)n2nnc3ccccc32)cc1C	45.5% (active)
CC1(C)Cc2cccc(OCC(N)=O)c2O1	-5.6% (inactive)
CCC(=O)Nc1cccc(NC(=O)c2cccnc2)c1	-7.7% (inactive)
O=C(NCCN1CCOCC1)[C@H](Cc1ccccc1)N1C(=O)c2ccccc2C1=O	-8.5% (inactive)
Cc1nc2nc[nH]n2c(=O)c1NC(=O)c1cccc(OCC(C)C)c1	-5.4% (inactive)
CCC(=O)NCCc1nc2ccccc2n1CC	-6.7% (inactive)
CC(=O)c1ccc(Oc2cc(C)nc(-n3nc(C)cc3C)n2)cc1	-75.8% (inactive)
COc1ccc2c(c1)C=CC1(O2)N(CCO)c2ccccc2C1(C)C (stereo not drawn)	1.4% (inactive)
CCCc1cc(=O)[nH]c(SCc2ccc(C#N)cc2)n1	-3% (inactive)
CCC(=O)Nc1ccc(S(=O)(=O)NCC2CCCO2)cc1 (stereo not drawn)	-5.4% (inactive)

SMILES	activation
Cc1ccc(CCNC(=O)C2CCN(S(=O)(=O)N3CCCC3)CC2)cc1	-9.5% (inactive)
COc1ccc(-c2cc(C(F)(F)F)nc(SCCC(=O)NCc3ccco3)n2)cc1	-32.5% (inactive)
Cc1cccc(C)c1OC(=O)CSc1nnc(-c2ccccc2)o1	3.9% (inactive)
Cc1cc(Cl)c(S(=O)(=O)NCC2CCCO2)cc1OCC(N)=O (stereo not drawn)	25.1% (inactive)
CCOCc1nnc(NC(=O)CSc2ccc(C)cc2)s1	5.6% (inactive)
O=C(Nc1ccc(F)cc1)c1cccnc1N1CCOCC1	-3.5% (inactive)
CC(=O)c1cc(NC(=O)c2ccccc2)c(=O)oc1/C=C/N(C)C	16.1% (inactive)
C/C(=C\C(=O)c1ccccc1)Nc1cccc(O)c1	2.2% (inactive)
CCN(CC)C(=O)CSC1c2ccccc2C(=O)N1c1ccccc1 (stereo not drawn)	-7.1% (inactive)
C=CCn1c2ccccc2c2nnc(SC(CC)C(=O)Nc3nc(C)c(C(=O)OCC)s3)nc21 (stereo not drawn)	10% (inactive)
CC(=O)Nn1cc2c(=O)n(C)c(=O)n(C)c2c1	-8.2% (inactive)
Brc1ccc(-c2nnc(-c3ccccc3)o2)o1	20.5% (inactive)
CC(C)N1C(=O)C2C(C(=O)NC3CCCCC3)C3C=CC2(O3)C1C(=O)NC1CCCC1 (stereo not drawn)	-10.8% (inactive)
COc1ccc(CC(=O)Nc2sc(Cc3ccccc3)c(C)c2C(N)=O)cc1	8.4% (inactive)
Cc1ccc(S(=O)(=O)NCCSC(C)(C)C)cc1	-9% (inactive)
CC(=O)Nc1ccc(S(=O)(=O)NCCc2ccccc2)cc1	-7.2% (inactive)
C=CCn1c(COc2ccccc2F)nnc1SCC(=O)N1CC(=O)Nc2ccccc21	-4.4% (inactive)
O=C(CS(=O)(=O)Cc1ccccc1)NCC1CCCO1 (stereo not drawn)	24.8% (inactive)
CCc1ccc2oc(=O)cc(CN3CCCCC3C)c2c1 (stereo not drawn)	-6.7% (inactive)
CCN(CC)P(=O)(/C(Cl)=C\Nc1c(C)n(C)n(-c2ccccc2)c1=O)N(CC)CC	10.1% (inactive)
CCOC(=O)N1CCC(NC(=O)c2ccc3nc(N4CCOCC4)sc3c2)CC1	-2.2% (inactive)

SMILES	activation
Cc1ccc2c(Cl)c(C(=O)NCCCn3ccnc3)sc2c1	-28.3% (inactive)
O=c1c2ccccc2nc2n1C(CSCc1cccc(C(F)(F)F)c1)CS2 (stereo not drawn)	-7.9% (inactive)
COc1cc(/C=N\NC(=O)C2C(=O)NCC2c2ccccc2)cc(OC)c1O (stereo not drawn)	-1.5% (inactive)
Cc1ccc(-n2nc3ccc(NC(=O)/C=C/c4ccco4)cc3n2)cc1C	-46.8% (inactive)
CCCC(=O)n1nc(-c2ccccc2)nc1N	25.9% (inactive)
CSc1ccc(CCNC(=O)C2CCN(c3nnc(-n4cccc4)s3)CC2)cc1	-2.8% (inactive)
COCCNS(=O)(=O)c1cc(Br)ccc1OC	35.9% (active)
Cc1cccc(C)c1N1CCN(S(=O)(=O)N2CCOCC2)CC1	-11.4% (inactive)
CC(C)C(=O)N1CCN(c2nc(-c3ccccc3)c3c(c2C#N)CC(C)(C)OC3)CC1	-36.7% (inactive)
O=C(O)c1ccc(COc2c(F)c(F)cc(F)c2F)o1	1.5% (inactive)
C=C(Br)CN1CCN(CC(=C)Br)CC1	17.8% (inactive)
O=[N+]([O-])c1ccccc1/C=N/n1c(COc2ccccc2)n[nH]c1=S	-14.7% (inactive)
O=C(Cn1cnc2c(nnn2Cc2ccc(F)cc2)c1=O)NCc1ccc2c(c1)OCO2	-6.6% (inactive)
CSCc1cc(N2CCOCC2)nc(SCc2ccc(Cl)cc2Cl)n1	-7.6% (inactive)
O=C(Nc1nncs1)c1ccccc1NS(=O)(=O)c1cccs1	5.4% (inactive)
CC(c1ccccn1)N(CCN(C)C)C(=S)Nc1ccccc1F (stereo not drawn)	1.7% (inactive)
CCCNC(=O)Nc1ccccc1C(=O)Nc1ccc(OC)cc1	-2.4% (inactive)
CCOc1ccc(OCc2ccc(C(=O)Nc3cccc(C)n3)o2)cc1	9.1% (inactive)
COc1ccc(F)cc1S(=O)(=O)Nc1ccc2c(c1)OCO2	22.9% (inactive)
COCCNC(=O)c1snc2ccc(Cl)cc12	11.1% (inactive)
Cc1cccc2cc(CN(Cc3ccc4c(c3)OCO4)Cc3nnnn3C3CCCC3)c(=O)[nH]c12	37.5% (active)

— PubChem BioAssay AID808 (Columbia University Molecular Screening Center, 2007)
